For assay [1], the target named is Serine/threonine-protein kinase MARK2 (Homo sapiens) (UniProt Q7KZI7). To be noted: at 1 µM.
Assay [2] addresses PAS domain-containing serine/threonine-protein kinase (Homo sapiens) (UniProt Q96RG2). To be noted: at 0.1 µM.
Assay [3] has the same target. To be noted: at 1 µM.
Assay [4] deals with Phosphorylase b kinase gamma catalytic chain, skeletal muscle/heart isoform (Homo sapiens) (UniProt Q16816). To be noted: at 0.1 µM.
Assay [5] shares this target. The note with it: at 1 µM.
Assay [6] addresses T1, Phosphorylase b kinase gamma catalytic chain, liver/testis isoform (Homo sapiens) (UniProt P15735).
T1 sequence (whole entry): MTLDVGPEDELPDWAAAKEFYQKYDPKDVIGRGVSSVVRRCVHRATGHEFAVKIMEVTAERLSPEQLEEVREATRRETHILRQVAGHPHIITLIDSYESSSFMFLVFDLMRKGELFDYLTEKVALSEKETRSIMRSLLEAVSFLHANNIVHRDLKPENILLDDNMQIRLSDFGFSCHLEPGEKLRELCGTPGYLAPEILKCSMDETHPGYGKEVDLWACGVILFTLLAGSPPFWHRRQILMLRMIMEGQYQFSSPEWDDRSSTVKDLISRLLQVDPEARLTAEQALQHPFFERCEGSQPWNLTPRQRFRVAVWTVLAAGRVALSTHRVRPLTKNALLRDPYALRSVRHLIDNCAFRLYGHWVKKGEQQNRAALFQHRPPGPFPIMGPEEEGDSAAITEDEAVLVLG
The note with it: at 0.1 µM.

The target of assay [7] is T1, Phosphorylase b kinase gamma catalytic chain, liver/testis isoform (Homo sapiens). The note with it: at 1 µM.
In assay [8] the target is Serine/threonine-protein kinase pim-1 (Homo sapiens) (UniProt P11309). To be noted: at 0.1 µM.
Chain of Serine/threonine-protein kinase pim-1 (Homo sapiens) (P11309 whole entry, looked up): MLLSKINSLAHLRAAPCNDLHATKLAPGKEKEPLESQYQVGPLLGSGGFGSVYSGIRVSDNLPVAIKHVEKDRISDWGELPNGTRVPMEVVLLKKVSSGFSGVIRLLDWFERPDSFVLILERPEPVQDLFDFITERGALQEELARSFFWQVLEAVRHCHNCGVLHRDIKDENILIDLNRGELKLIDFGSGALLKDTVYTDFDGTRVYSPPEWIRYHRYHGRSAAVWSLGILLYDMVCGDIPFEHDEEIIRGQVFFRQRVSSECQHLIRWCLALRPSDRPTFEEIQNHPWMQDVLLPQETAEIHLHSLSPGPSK
Assay [9] has the same target. To be noted: at 1 µM.
For assay [10], the target named is Serine/threonine-protein kinase pim-2 (Homo sapiens) (UniProt Q9P1W9). To be noted: at 0.1 µM.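 Note: reported value is the mean percent inhibition of PIM2, measured in the GSK PKIS kinase inhibitor set screen.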
Chain of Serine/threonine-protein kinase pim-2 (Homo sapiens) (Q9P1W9 whole entry, looked up): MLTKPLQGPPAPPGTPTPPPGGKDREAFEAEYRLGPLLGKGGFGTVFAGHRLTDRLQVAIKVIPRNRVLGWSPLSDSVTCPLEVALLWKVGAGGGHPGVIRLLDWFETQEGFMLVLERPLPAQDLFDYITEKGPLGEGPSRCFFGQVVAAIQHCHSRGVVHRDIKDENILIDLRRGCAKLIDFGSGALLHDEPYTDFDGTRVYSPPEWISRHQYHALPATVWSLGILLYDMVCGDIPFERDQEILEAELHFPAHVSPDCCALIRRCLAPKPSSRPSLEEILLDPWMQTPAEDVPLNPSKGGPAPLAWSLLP

Molecules are shown by their SMILES.

Chain of Serine/threonine-protein kinase MARK2 (Homo sapiens) (Q7KZI7 whole entry, the tested form may be a part): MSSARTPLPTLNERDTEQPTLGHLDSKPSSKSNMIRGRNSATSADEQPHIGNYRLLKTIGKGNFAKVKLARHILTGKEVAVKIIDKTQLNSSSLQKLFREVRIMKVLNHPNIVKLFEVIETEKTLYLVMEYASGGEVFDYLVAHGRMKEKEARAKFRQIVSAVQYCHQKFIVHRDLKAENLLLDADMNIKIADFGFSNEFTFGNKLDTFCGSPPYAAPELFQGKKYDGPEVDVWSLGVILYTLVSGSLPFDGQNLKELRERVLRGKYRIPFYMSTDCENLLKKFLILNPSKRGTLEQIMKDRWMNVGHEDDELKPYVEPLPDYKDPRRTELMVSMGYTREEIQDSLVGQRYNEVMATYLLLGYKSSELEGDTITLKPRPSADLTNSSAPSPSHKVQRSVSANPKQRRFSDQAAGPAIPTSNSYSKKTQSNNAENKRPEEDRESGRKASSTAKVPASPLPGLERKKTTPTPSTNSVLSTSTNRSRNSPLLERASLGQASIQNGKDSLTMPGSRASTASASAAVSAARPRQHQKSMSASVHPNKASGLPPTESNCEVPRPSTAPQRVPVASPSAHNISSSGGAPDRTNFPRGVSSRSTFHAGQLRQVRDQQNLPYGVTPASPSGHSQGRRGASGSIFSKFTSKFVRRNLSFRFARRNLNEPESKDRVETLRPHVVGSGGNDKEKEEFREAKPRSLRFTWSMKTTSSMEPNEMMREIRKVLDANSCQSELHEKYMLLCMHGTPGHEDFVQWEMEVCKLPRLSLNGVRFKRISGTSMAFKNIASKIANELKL
Chain of Phosphorylase b kinase gamma catalytic chain, skeletal muscle/heart isoform (Homo sapiens) (Q16816 whole entry, looked up, canonical isoform): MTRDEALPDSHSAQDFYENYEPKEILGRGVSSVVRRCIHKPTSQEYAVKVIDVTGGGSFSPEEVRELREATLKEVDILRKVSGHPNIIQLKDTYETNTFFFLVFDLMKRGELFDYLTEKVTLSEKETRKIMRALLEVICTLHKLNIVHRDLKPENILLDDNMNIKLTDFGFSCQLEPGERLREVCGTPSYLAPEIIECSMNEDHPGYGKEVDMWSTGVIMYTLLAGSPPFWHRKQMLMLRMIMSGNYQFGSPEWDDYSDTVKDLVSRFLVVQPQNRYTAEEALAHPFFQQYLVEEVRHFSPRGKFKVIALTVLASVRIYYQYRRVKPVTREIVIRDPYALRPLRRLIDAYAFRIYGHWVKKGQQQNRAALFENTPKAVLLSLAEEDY
Chain of PAS domain-containing serine/threonine-protein kinase (Homo sapiens) (Q96RG2 whole entry, the tested form may be a part): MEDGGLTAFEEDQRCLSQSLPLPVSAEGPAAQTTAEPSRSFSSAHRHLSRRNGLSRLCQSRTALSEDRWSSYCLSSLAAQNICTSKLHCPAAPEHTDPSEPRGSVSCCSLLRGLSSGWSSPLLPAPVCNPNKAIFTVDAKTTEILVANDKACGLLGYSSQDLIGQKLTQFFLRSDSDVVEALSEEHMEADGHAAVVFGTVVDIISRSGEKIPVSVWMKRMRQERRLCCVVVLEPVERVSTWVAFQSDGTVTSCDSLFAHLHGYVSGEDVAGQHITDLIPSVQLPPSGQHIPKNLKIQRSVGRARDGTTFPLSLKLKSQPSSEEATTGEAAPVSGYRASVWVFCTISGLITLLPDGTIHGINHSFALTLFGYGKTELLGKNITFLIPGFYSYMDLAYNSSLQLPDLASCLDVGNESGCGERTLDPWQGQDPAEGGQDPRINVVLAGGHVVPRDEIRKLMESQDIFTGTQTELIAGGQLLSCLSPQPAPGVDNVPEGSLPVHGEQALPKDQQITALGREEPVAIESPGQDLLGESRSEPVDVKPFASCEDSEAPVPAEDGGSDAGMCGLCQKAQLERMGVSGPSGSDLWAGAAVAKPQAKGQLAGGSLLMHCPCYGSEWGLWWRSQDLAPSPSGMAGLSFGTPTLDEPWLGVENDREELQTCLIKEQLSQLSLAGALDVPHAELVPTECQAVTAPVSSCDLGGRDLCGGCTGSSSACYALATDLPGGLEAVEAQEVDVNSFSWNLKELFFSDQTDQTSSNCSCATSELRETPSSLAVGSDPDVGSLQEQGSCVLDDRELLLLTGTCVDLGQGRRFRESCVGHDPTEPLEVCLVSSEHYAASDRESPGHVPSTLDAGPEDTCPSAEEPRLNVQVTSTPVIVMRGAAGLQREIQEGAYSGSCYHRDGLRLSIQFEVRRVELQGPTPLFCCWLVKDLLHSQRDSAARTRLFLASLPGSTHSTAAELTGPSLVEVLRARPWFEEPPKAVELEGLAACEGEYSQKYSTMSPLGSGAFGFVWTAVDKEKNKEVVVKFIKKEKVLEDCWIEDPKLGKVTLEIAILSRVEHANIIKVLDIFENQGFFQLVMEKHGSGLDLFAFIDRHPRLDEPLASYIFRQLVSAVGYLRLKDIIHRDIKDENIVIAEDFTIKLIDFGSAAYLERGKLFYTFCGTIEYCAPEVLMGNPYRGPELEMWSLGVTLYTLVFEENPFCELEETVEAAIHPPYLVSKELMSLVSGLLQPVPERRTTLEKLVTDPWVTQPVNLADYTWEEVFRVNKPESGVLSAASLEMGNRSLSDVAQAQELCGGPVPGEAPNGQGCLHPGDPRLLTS

For the compound `CCn1cc(-c2ccnc3[nH]ccc23)c(-c2cccc(NC(=O)Nc3ccc(OCc4ccccc4)cc3)c2)n1`, the inhibition in assay [1] stood at 1.54%; in assay [2], 0.94%; in [3], 1.65%; in assay [4], 1.58%; in [5], 4.8%; in assay [6] it was 1.37%. Also, the inhibition was 1.3% in [7], -0.93% in assay [8], -1.25% in [9] and 0.19% in assay [10].
As to `NS(=O)(=O)c1ccc(N/N=C2\C(=O)Nc3ccc4ncccc4c32)cc1`, the inhibition is 35.3% in assay [1]; -0.19% in [2]; -1.87% in [3]; 11.2% in [4]; 50% in [5]; 3.72% in assay [6]. The inhibition in [7] was 14.1%; in [8], 1.89%; in assay [9], 15.9%; in assay [10], 1.2%.
With `CS(=O)(=O)CCNCc1coc(-c2ccc3ncnc(Nc4ccc(OCc5ccccc5)cc4)c3c2)c1`, the inhibition amounted to 2.39% in assay [1]; 0.45% in assay [2]; 0.89% in assay [3]; 2.33% in [4]; 6.25% in [5]; 3.94% in assay [6]. Also, the inhibition in assay [7] is 3.59%; in assay [8] it was 1.45%; in [9], 1.25%; in [10], -0.56%.
`COC(=O)Nc1nc2ccc(Oc3ccc(NC(=O)Nc4cccc(Cl)c4)cc3)cc2[nH]1`: the inhibition turned out to be 0.42% in [1]; 1.55% in assay [2]; 0.95% in assay [3]; 1.88% in assay [4]; 4.58% in assay [5]; 1.21% in assay [6]. The inhibition in assay [7] was 1.57%; in assay [8] it was -0.68%; in assay [9] it was -1.08%; in assay [10], -0.32%.
In the case of `CNC(=O)c1cncc(/C=C/c2ccccc2Cl)c1`, the inhibition in assay [1] was 0.58%; in assay [2] it was 1.8%; in [3], 4.02%; in assay [4], -1.06%; in assay [5], 2.44%; in assay [6] it was 1.88%. Further, the inhibition in [7] turned out to be 5.64%; in assay [8], 0.54%; in [9], 0.89%; in assay [10], 0.13%.
Turning to `CC(C)COC(=O)c1ccc2c(c1)/C(=C/Nc1ccc(S(N)(=O)=O)cc1)C(=O)N2`, the inhibition in assay [1] was 70.5%; in assay [2] it was 0.36%; in assay [3], 2.64%; in assay [4] it was 12.2%; in assay [5], 50.5%; in assay [6] it was -1.63%. Besides, the inhibition in assay [7] turned out to be 16.4%; in assay [8], 3.92%; in assay [9] it was 27.8%; in assay [10], 0.83%.
For the compound `CCOc1ccc2c(-c3ccnc(Nc4cccc(C(F)(F)F)c4)n3)cnn2n1`, the inhibition in assay [1] came to 0.82%; in assay [2], 0.62%; in assay [3], 0.46%; in assay [4], 2.65%; in assay [5], 6.48%; in [6] it was 3.64%. Moreover, the inhibition in [7] is 3.92%; in [8], -1.05%; in assay [9], -1.35%; in assay [10], 0.55%.
Turning to `Cc1cccc(Nc2ncc(-c3ccccc3)o2)c1`, the inhibition in assay [1] is 6.99%; in assay [2], -0.74%; in [3], 1.15%; in assay [4], 2.49%; in assay [5], 0.97%; in assay [6], 2.92%. The inhibition in [7] is 3.71%; in assay [8] it was 1.11%; in [9], 0.94%; in [10], 0.15%.
`CC(=O)NCc1cccc(C#Cc2cncnc2Nc2ccc(OCc3cccc(F)c3)c(Cl)c2)c1`: the inhibition in [1] was 1.33%; in [2], -0.91%; in [3], -1.6%; in [4], 3.33%; in [5] it was 5.96%; in assay [6], -0.18%. Besides, the inhibition is -1.04% in [7], 1.13% in assay [8], 0.22% in [9] and 0.41% in assay [10].
On to `Fc1ccc(-c2cc(-c3c[nH]nc3-c3ccccn3)ccn2)cc1`, for which the inhibition is -2.56% in assay [1]; -0.42% in assay [2]; 0.53% in assay [3]; 5.71% in assay [4]; 9.03% in assay [5]; 5.07% in assay [6]. Moreover, the inhibition in [7] was 8.42%; in assay [8] it was -0.17%; in assay [9] it was 0.76%; in assay [10] it was 0.19%.
Turning to `CCCN1CCC(c2ccc(Nc3nc(Nc4cc(F)ccc4C(N)=O)c4cc[nH]c4n3)c(OC)c2)CC1`, the inhibition amounted to 41% in assay [1]; 0.01% in assay [2]; 20.7% in assay [3]; 51.3% in [4]; 80.7% in [5]; 25.7% in [6]. Also, the inhibition in [7] worked out at 71.7%; in assay [8], 7.64%; in assay [9], 45.3%; in assay [10] it was 1.98%.
Take `CN1CCC(n2cnc(-c3ccc(F)cc3)c2-c2ccnc(N)n2)CC1`: the inhibition in [1] is -0.63%; in assay [2], -0.52%; in assay [3], 1.84%; in assay [4], 1.61%; in assay [5], 5.65%; in [6], 2.82%. For the same compound, the inhibition came out at 2.94% in assay [7], 2.59% in assay [8], 19.3% in assay [9] and 0.18% in assay [10].
Regarding `COc1ccc(-c2cc(-c3c[nH]nc3-c3ccccn3)ccn2)cc1`, the inhibition came to 1.63% in assay [1]; 1.23% in assay [2]; 0.75% in assay [3]; 2.63% in [4]; 6.04% in assay [5]; 6.55% in assay [6]. The inhibition was 8.39% in [7], -0.05% in assay [8], 0.03% in [9] and 0.36% in assay [10].
`NS(=O)(=O)c1ccc(Nc2ncc(-c3ccccc3)o2)cc1`: the inhibition in assay [1] was 7.59%; in assay [2], -0.04%; in [3] it was -0.31%; in assay [4] it was 3.92%; in [5], 18.4%; in assay [6], 4.88%. Further, the inhibition in assay [7] is 7.08%; in assay [8], 0.17%; in assay [9], 0.64%; in assay [10], -0.58%.
As to `Fc1ccc(-c2nn3ncccc3c2-c2ccnc(Nc3ccc4c(c3)OCCO4)n2)cc1`, the inhibition in assay [1] was -1.26%; in assay [2], -0.29%; in [3], -3.15%; in assay [4], 4.49%; in assay [5], 6.66%; in assay [6] it was 4.66%. In addition, the inhibition was 0.54% in [7], 0.37% in assay [8], 1.21% in assay [9] and 0.26% in [10].
For the compound `CCn1c(-c2nonc2N)nc2cnc(Oc3cccc(NC(=O)c4ccc(N(C)C)cc4)c3)cc21`, the inhibition in assay [1] is 11%; in [2] it was -0.49%; in [3], 1.54%; in assay [4], -0.31%; in assay [5], 2.21%; in assay [6], 1.21%. In addition, the inhibition is -0.74% in assay [7], 0.69% in assay [8], 8.74% in assay [9] and -0.19% in assay [10].
Take `CC(=O)Nc1cccc(C#Cc2cncnc2Nc2ccc(OCc3cccc(F)c3)c(Cl)c2)c1`: the inhibition in [1] is 0.33%; in assay [2] it was 1.37%; in assay [3] it was -0.46%; in [4] it was 0.65%; in assay [5], 1.71%; in assay [6] it was 3.82%. Further, the inhibition in [7] was determined as 1.55%; in assay [8] it was 1.32%; in assay [9], 0.75%; in assay [10] it was 0.84%.

One may read the inhibition as the drop in the measured response relative to a control, in per cent.

The values are drawn from ChEMBL document CHEMBL1961873, “Compounds: GSK PKIS; Assays: Nanosyn kinase panel” (2012).
